Hits are enriched below; roughly 3.7% of the tested compounds scored in any of these assays.
RE007 growth inh – less growth of the S. pombe RE007 Vpr strain. Potency, µM (doses to about 92.2 µM), usual class: inhibitors. AID 651644. actives 0.21% (n = 360,000). S. pombe RE007 Vpr strain, BacTiter-Glo ATP luminescence, 24 h; active means well fitted falling curve with a large enough effect; inconclusive means small, poorly fitted or top-dose-only effect; inactive means no such curve, though single readings can be large or run the other way; further: nearly all actives have a fitted effect of over 50% in size
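Fission yeast RE007 carrying one integrated HIV-1 vpr copy, seeded at OD 0.01 in PMG+AL medium with 23 nL pinned compound. Grown 24 h at 30 degrees; viability read by BacTiter-Glo luminescence after 5 min.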
TbPYK inhibitor – inhibitors of Trypanosoma brucei pyruvate kinase; TbPYK enzyme, Kinase-Glo Plus ATP luminescence, 45 min; Q57TT1; actives 0.12% (n = 410,000); Potency, µM (titrated, usually from 76.8 µM), most hits filed as inhibitors; further: nearly all actives have a fitted effect of over 50% in size
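TbPYK + substrate in 50 mM TEA pH 7.2, 100 mM KCl, 10 mM MgCl2, 0.05% BSA, 0.01% Tween-20; cpd pinned; ADP 130 uM final; 45 min RT; Kinase-Glo Plus 10 min; luminescence endpoint.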
Sm TGR block – S. mansoni TGR enzyme inhibition | purified TGR, DTNB reduction, TNB absorbance 405 nm | actives 3% (n = 360,000) | Q962Y6 | Potency, µM (series often up to 114 µM), most hits filed as inhibitors | AID 485364; further: nearly all actives have a fitted effect of over 60% in size
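Kinetic colorimetric format: TGR-catalysed, NADPH-driven DTNB reduction monitored via TNB absorbance. Enzyme dispensed at 20 nM; compound exposure 15 min at room temperature before reaction start.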
FMDV antiviral – antivirals against foot and mouth disease virus; FMDV antiviral cell-based qHTS; Potency, µM (titrated, usually from 57.9 µM), actives largely listed as inhibitors; actives 1.2% (n = 410,000); AID 1159524; calls by dose curve; tested in HEK293T cells; further: read-out not given here; nearly all actives have a fitted effect of over 45% in size
Numbers stand for hits; [ ] = another dose, or the depositor's remark. Unless noted, the call rests on the fitted dose curve; in most records, active means well fitted curve in the direction sought with a large enough effect; inconclusive means small, poorly fitted or top-dose-only effect, or another doubt; inactive means no such curve, though single readings can be large; an effect the other way counts as inactive or inconclusive.

For Cc1ccc(Nc2cc(C)nc3nc(C)nn23)c(C)c1 the results were RE007 growth inh inactive, TbPYK inhibitor inactive, Sm TGR block inactive and FMDV antiviral 0.71µM.
`O=C(NCc1nnc2n1CCN(Cc1ccc(C(F)(F)F)cc1)CC2)c1ccccn1` gave FMDV antiviral inactive.
`CCOC(=O)c1c(C)n(C)c2ccc(O)c(CN3CCC(C)CC3)c12` gave RE007 growth inh inactive, TbPYK inhibitor inactive, Sm TGR block inactive and FMDV antiviral inactive.
`Cc1cc(C)n(CCNC(=O)c2cc(COc3ccc4ncccc4c3)on2)n1` gave RE007 growth inh inactive, TbPYK inhibitor inactive, Sm TGR block inactive and FMDV antiviral 13µM.
Screening COc1cccc(Oc2nc3c(c(=O)n(Cc4ccccc4F)c(=O)n3C)n2C)c1 returned TbPYK inhibitor inactive, Sm TGR block inactive and FMDV antiviral inactive.
`Nc1nc(Sc2ccc([N+](=O)[O-])cc2[N+](=O)[O-])n[nH]1` gave RE007 growth inh inactive, TbPYK inhibitor inactive, Sm TGR block 32µM and FMDV antiviral inactive.
CCOC(=O)c1c2c(n(-c3ccc(OC)cc3)c1C)C(=O)C(=O)c1ccccc1-2 was read as RE007 growth inh inactive, TbPYK inhibitor inactive and FMDV antiviral 13µM.
`COc1ccc2sc(N(Cc3cccnc3)C(=O)c3ccc4c(c3)OCCO4)nc2c1` gave TbPYK inhibitor inactive, Sm TGR block inactive and FMDV antiviral inconclusive.
For CN(C)CC(C)(C)CNC(=O)c1cnn(-c2ncc3c(n2)-c2ccccc2CC3)c1-c1ccco1 the results were FMDV antiviral inactive.
For O=C(O)c1ccccc1NC(=O)C1CCCO1 (stereo not drawn) the results were RE007 growth inh inactive, TbPYK inhibitor inactive, Sm TGR block inactive and FMDV antiviral inactive.
For O=c1c2ccccc2nc(N2CCN(c3cccc(Cl)c3)CC2)n1-c1ccccc1 the results were TbPYK inhibitor inactive, Sm TGR block inactive and FMDV antiviral inconclusive.
`CC1(C)c2ccccc2N2CCC(=O)NC21/C=C/c1ccco1` (stereo not drawn) gave RE007 growth inh inactive, TbPYK inhibitor inactive, Sm TGR block 25µM and FMDV antiviral inactive.
For COc1ccc(CSCC(=O)N/N=C/c2ccc(OCC(=O)NCc3ccco3)cc2)cc1 the results were RE007 growth inh inactive, TbPYK inhibitor inactive, Sm TGR block inactive and FMDV antiviral inconclusive.
`O=[N+]([O-])c1c(Nc2ccccn2)cc(Cl)c2nonc12` gave RE007 growth inh 8.9µM, TbPYK inhibitor inactive, Sm TGR block 0.89µM and FMDV antiviral 13µM.
Screening CCOc1ccc(NC(=O)CC2C(=O)OCCN2CC)cc1 (stereo not drawn) returned TbPYK inhibitor inactive, Sm TGR block 11µM and FMDV antiviral inactive.
Screening CCOC(=O)C1=C(CS(=O)(=O)c2ccc(Br)cc2)NC(=O)NC1c1ccccc1 (stereo not drawn) returned TbPYK inhibitor inactive, Sm TGR block inactive and FMDV antiviral inactive.
COC(=O)c1ccccc1NC(=O)COC(=O)c1ccco1 was read as RE007 growth inh inactive, TbPYK inhibitor inactive, Sm TGR block inactive and FMDV antiviral inactive.
Screening Fc1ccccc1C1CC(c2ccco2)=Nc2ccccc2S1 (stereo not drawn) returned RE007 growth inh 25µM, TbPYK inhibitor inactive, Sm TGR block 8.9µM and FMDV antiviral inactive.
`CCOc1cc(/C=C2/COc3ccccc3C2=O)ccc1OCC(=O)N(C)C` gave RE007 growth inh inactive, TbPYK inhibitor inactive, Sm TGR block 32µM and FMDV antiviral inconclusive.
`O=C(Nc1nc2c(s1)CN(Cc1ccccc1)CC2)C1CCCC1` gave RE007 growth inh inactive, TbPYK inhibitor inactive, Sm TGR block inconclusive and FMDV antiviral inactive.
For NCCO/C=C/[C@H](N)C(=O)O the results were TbPYK inhibitor inactive.
Screening COC(=O)[C@@H]1C[C@H](NC(=O)c2cc(C(F)(F)F)ccc2Cl)CN1Cc1cccc(O)c1 returned FMDV antiviral inactive.
Cc1ccc(-c2ccccc2)n1-c1cccc(C(=O)O)c1 was read as RE007 growth inh inconclusive, TbPYK inhibitor inactive, Sm TGR block 20µM and FMDV antiviral inactive.
Screening COc1ccc(Br)cc1/C=c1\sc2nc(-c3ccco3)nn2c1=O returned RE007 growth inh inactive, TbPYK inhibitor inactive, Sm TGR block 12.6µM and FMDV antiviral inactive.
`Cn1c(-c2ccc([N+](=O)[O-])cc2)nc2ccccc21` gave RE007 growth inh inactive, TbPYK inhibitor inactive and FMDV antiviral inactive.
Screening CS(=O)(=O)N(Cc1ccccc1)c1ccc(C(=O)Nc2ccc(C(N)=O)cc2)cc1 returned RE007 growth inh inactive, TbPYK inhibitor inactive, Sm TGR block inactive and FMDV antiviral inactive.
`Cc1cc(C(c2nnnn2Cc2ccccc2)N2CCOCC2)c(C)n1-c1ccc2c(c1)OCO2` (stereo not drawn) gave RE007 growth inh inactive, TbPYK inhibitor inactive and Sm TGR block 10µM.
`O=C(O)[C@@H]1Cc2ccccc2N1` gave RE007 growth inh inactive, TbPYK inhibitor inactive, Sm TGR block 56µM and FMDV antiviral inactive.
For COc1ccccc1N1CCN(c2nc(CNC(=O)C3CC34CCCC4)nc3ccccc23)CC1 (stereo not drawn) the results were FMDV antiviral inactive.
Screening COC(=O)c1sc(S(=O)(=O)N2CCCCC2)c(C(=O)OC)c1C returned RE007 growth inh inactive, TbPYK inhibitor inactive, Sm TGR block inactive and FMDV antiviral inactive.
`COc1ccc(-n2cc(C(=O)NCCc3cc(OC)ccc3OC)c3ccccc3c2=O)cc1` gave TbPYK inhibitor inactive, Sm TGR block inactive and FMDV antiviral inactive.
`Brc1ccc(-c2ccc(C3Nc4cccc5cccc(c45)N3)o2)cc1` gave Sm TGR block 35µM.
O=C1C2ON(c3ccccc3)C(c3cccnc3)C2C(=O)N1Cc1ccccc1 (stereo not drawn) was read as RE007 growth inh inactive, TbPYK inhibitor inactive, Sm TGR block 39.8µM and FMDV antiviral inconclusive.
Screening CCCCCOC(=O)CSc1nc2sc3c(c2c(=O)n1-c1ccccc1)CC(C)(CC)OC3 (stereo not drawn) returned TbPYK inhibitor inactive, Sm TGR block inactive and FMDV antiviral inactive.
Cc1ccc(-c2nnn(CC(=O)N(CC(=O)NCc3ccccc3)c3cccc(C)c3C)n2)o1 was read as RE007 growth inh inactive, TbPYK inhibitor inactive, Sm TGR block 22µM and FMDV antiviral inactive.
Oc1ccc(CNc2cccc(C(F)(F)F)c2)c2cccnc12 was read as Sm TGR block 0.32µM.
Screening C=C1/C(=C\C=C2/CCC[C@@]3(C)[C@@H]([C@H](C)OCCC(C)(C)O)CC[C@@H]23)C[C@@H](O)C[C@@H]1O returned TbPYK inhibitor inactive.
